Compound activity as filed in PubChem BioAssay.
AGP1 TOR yeast: yeast TOR pathway AGP1-GFP modulation | AID 2066 | S. cerevisiae AGP1-GFP multiplex flow cytometry, 3 h; GFP as percent of DMSO wells | 320,000 compounds, 0.02% hits | GFP response vs DMSO, % at 10 µM;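 active means GFP response relative to DMSO above a set limit, near screen average plus 3 SD, cut at about 150% in these data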;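 further: median GFP channel fluorescence of the gated AGP1 strain per well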
LAP4-GFP MLPCN: yeast TOR pathway LAP4-GFP modulation; S. cerevisiae LAP4-GFP multiplex, flow cytometry GFP, 3 h; median GFP as percent of DMSO wells; GFP response vs DMSO, % at 10 µM; 320,000 compounds, 0.34% hits; AID 2023;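 active means GFP response vs DMSO above a set limit, about the screen mean plus 3 SD, cut at about 150% in these data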
MEP2-GFP yeast: yeast TOR pathway MEP2-GFP modulation. AID 2016. S. cerevisiae MEP2-GFP strain, flow cytometry GFP, 3 h; 100% = DMSO control level. GFP response vs DMSO, % at 10 µM. 330,000 compounds, 0.51% hits;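 active means GFP response versus DMSO above a set limit, roughly screen mean plus 3 SD, cut at about 180% in these data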;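 further: median GFP fluorescence of the barcode-gated MEP2-GFP cells per well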
RPL19A TOR yeast: yeast TOR pathway RPL19A-GFP modulation | AID 2025 | 330,000 compounds, 0.3% hits | percent response vs DMSO, % at 10 µM | S. cerevisiae RPL19A-GFP strain, flow cytometry, 3 h; active compounds read low;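 active means percent response vs DMSO below 50%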;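 further: median channel GFP fluorescence of the barcoded RPL19A-GFP strain; ratio of sample median GFP to plate DMSO average so 100% = DMSO; lower means less RPL19A-GFP as with rapamycin TOR inhibition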
CIT2 TOR yeast: alters CIT2-GFP fluorescence in TOR pathway yeast screen. 320,000 compounds, 0.065% hits. AID 2029. S. cerevisiae CIT2-GFP strain, flow cytometry, 3 h; 100 means same as DMSO wells. GFP response vs DMSO, % at 10 µM;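 active means GFP response relative to DMSO above a set limit, near the screen mean plus 3 SD, cut at about 150% in these data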;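 further: ratio of well median GFP fluorescence to mean of DMSO wells on the plate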
LAP4 cherry2: second confirmation of modulators of TOR reporter LAP4-GFP in yeast; shares compounds with LAP4-GFP MLPCN; S. cerevisiae LAP4-GFP strain, flow cytometry GFP, 3 h; GFP response vs DMSO, % at 10 µM; 590 compounds, 20% hits; AID 2621;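 active means GFP signal as percent of the solvent control above about 150%, meaning raised reporter expression, limit read from the data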;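 further: ratio of well median GFP fluorescence to plate DMSO mean so 100% = DMSO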
MEP2 cherry2: second confirmation of modulators of TOR reporter MEP2-GFP in yeast | shares compounds with LAP4-GFP MLPCN | GFP response vs DMSO, % at 10 µM | 590 compounds, 10% hits | AID 2622 | S. cerevisiae MEP2-GFP strain, flow cytometry GFP, 3 h;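 active means GFP signal above 150% of the solvent control wells, that is a rise of more than half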;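 further: median channel GFP fluorescence of all gated yeast cells per well; ratio of median GFP to plate DMSO average so 100% = DMSO level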
RPL19A-GFP pick2: reconfirmed modulator of RPL19A-GFP TOR reporter in yeast; shares compounds with LAP4-GFP MLPCN; S. cerevisiae RPL19A-GFP strain, flow cytometry GFP, 3 h; active compounds read low; 100% means same as DMSO wells; GFP response vs DMSO, % at 10 µM; 590 compounds, 3% hits;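 active means under 65% GFP response relative to DMSO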;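 further: median GFP channel fluorescence per well over the all cells gate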
CIT2-GFP pick2: second confirmation of modulators of TOR reporter CIT2-GFP in yeast; 590 compounds, 8% hits; shares compounds with LAP4-GFP MLPCN; GFP response vs DMSO, % at 10 µM; S. cerevisiae CIT2-GFP strain, flow cytometry GFP, 3 h; DMSO control wells read 100%;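 active means GFP response vs DMSO above about 150%, limit read from the data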;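 further: median green fluorescence per well over all gated yeast cells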
AGP1-GFP pick2: yeast AGP1-GFP TOR reporter modulation, second cherry pick. shares compounds with LAP4-GFP MLPCN. S. cerevisiae AGP1-GFP strain, flow cytometry GFP, 3 h. percent response vs DMSO, % at 10 µM. 590 tested, under 10 active;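 active means over 150 percent of DMSO response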;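 further: median GFP channel fluorescence over all cells without mother daughter split; sample median GFP divided by mean DMSO control so 100% equals DMSO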
s288c autofluor: yeast s288c autofluorescence artifact, counter-screen | shares compounds with LAP4-GFP MLPCN | S. cerevisiae s288c, 520 nm autofluorescence, flow cytometry, 3 h; active compounds read high; zero means same as solvent-only cells | fluorescence change (kMESF span) at 33 µM | 610 tested, under 10 active | AID 2757;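 active means fluorescence span over the dose series, or activity score, above about 33, limit read from the data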
Yeast autofl DR: counter-screen for autofluorescence of TOR hits in yeast s288c; AID 488829; shares compounds with LAP4-GFP MLPCN; fluorescence change (span) at 33 µM; S. cerevisiae s288c parental, compound autofluorescence, flow cytometry, 3 h; 110 tested, under 10 active;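 active means fluorescence change span, or the activity score built from it, above 25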
TORC1 bypass: stops wildtype yeast growth while TORC1 bypass cells still grow. S. cerevisiae BY4741 spot growth rating, 48-72 h; active compounds read low. AID 504456. 120 tested, under 10 active. growth rating (0-3) at 30 µM. shares compounds with LAP4-GFP MLPCN;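 active means growth rating at most 1 for wild type yeast while the TORC1 bypass strain still grows fully, rated 3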
Numbers without * were called inactive; / = not tested or not shown. Hits are enriched below; roughly 0.92% of the tested compounds scored in any of these assays.

SMILES	AGP1 TOR yeast	LAP4-GFP MLPCN	MEP2-GFP yeast	RPL19A TOR yeast	CIT2 TOR yeast	s288c autofluor	others
N=C1S/C(=C\c2ccco2)C(=O)N1c1ccc2c(c1)OCO2	100	105	92	100	94	/
CCCCC(=O)NC1(C(F)(F)F)C(=O)Nc2c1c(=O)n(C)c(=O)n2C (configuration not stated)	95	90	101	88	94	/
CCOC(=O)N1CCN(C(=O)c2ccc(S(=O)(=O)Nc3ccccc3)cc2)CC1	88	102	111	96	172*	/	LAP4 cherry2=108;MEP2 cherry2=105;RPL19A-GFP pick2=101;CIT2-GFP pick2=102;AGP1-GFP pick2=99
O=C1C2C3C=CC(C3)C2C(=O)N1/N=C/c1cc(Br)cc([N+](=O)[O-])c1O (configuration not stated)	85	180*	105	93	91	/	LAP4 cherry2=142;MEP2 cherry2=123;RPL19A-GFP pick2=96;CIT2-GFP pick2=126;AGP1-GFP pick2=95
O=C(COC(=O)[C@@H]1CCCN1C(=O)c1cccs1)Nc1cccc([N+](=O)[O-])c1	97	100	99	97	104	/
COc1ccc(C(CCN2CCCC2)c2c(OC)cc(OC)c3c(-c4ccccc4)cc(=O)oc23)cc1 (configuration not stated)	101	95	103	99	104	/
CC(OC(=O)c1cccc(S(=O)(=O)N2CCCCC2)c1)C(=O)NC1CCCCC1C (configuration not stated)	88	81	85	91	94	/
C[C@H](NC(=O)c1[nH]cnc1C(=O)Nc1ccc(Cl)cc1)C(=O)OC(C)(C)C	86	158*	90	97	89	/	LAP4 cherry2=109;MEP2 cherry2=108;RPL19A-GFP pick2=93;CIT2-GFP pick2=96;AGP1-GFP pick2=95
CCCn1nnnc1NC(=O)COc1ccc(Br)cc1	95	95	95	95	91	/
COC(=O)c1cn(C(=O)c2ccc(C)c(C)c2)c2ccccc12	91	151*	86	88	78	/	LAP4 cherry2=98;MEP2 cherry2=100;RPL19A-GFP pick2=98;CIT2-GFP pick2=100;AGP1-GFP pick2=100
C=CC[C@@H](CC(=O)OC(C)(C)C)C(=O)OC[C@@H]1CCCN1C(=O)[C@@H](CC=C)CC(=O)N(CCO)Cc1ccccc1	103	115	93	97	97	/
O=C(CSc1ccc(F)cc1)N1CCOCC1	110	97	109	107	107	/
Cc1cccc(NC(=O)c2nc[nH]c2C(=O)NCC(=O)OC(C)(C)C)c1	93	168*	98	97	112	/	LAP4 cherry2=117;MEP2 cherry2=105;RPL19A-GFP pick2=92;CIT2-GFP pick2=90;AGP1-GFP pick2=94
O=C(Nc1nc2ccc(F)cc2s1)c1ccccn1	102	178*	103	90	106	0.82
Nc1ccc(Br)c2c1C(=O)c1ccccc1C2=O	71	143	134	62	128	0.1	LAP4 cherry2=156*;MEP2 cherry2=113;RPL19A-GFP pick2=80;CIT2-GFP pick2=126;AGP1-GFP pick2=94
CN(C)NC(=S)Nc1ccc(S(=O)(=O)N2CCCCC2)cc1	66	97	100	65	87	-0.1	LAP4 cherry2=107;MEP2 cherry2=108;RPL19A-GFP pick2=100;CIT2-GFP pick2=113;AGP1-GFP pick2=100
N=c1c(S(=O)(=O)c2ccccc2)cc2c(=O)n3ccccc3nc2n1Cc1cccnc1	111	110	99	96	96	/
CCCNC(=O)c1onc(CSc2ccc(Cl)cc2)c1C(=O)NC(C)C	110	173*	141	78	101	/	LAP4 cherry2=91;MEP2 cherry2=100;RPL19A-GFP pick2=103;CIT2-GFP pick2=97;AGP1-GFP pick2=97
Cn1cccc1C(=O)C(=O)Nc1ccc(Cl)cc1	88	103	90	90	79	/
CC(C)Oc1ccc(C(=O)NCc2cccs2)cc1	104	169*	93	79	86	/	LAP4 cherry2=102;MEP2 cherry2=98;RPL19A-GFP pick2=100;CIT2-GFP pick2=93;AGP1-GFP pick2=98
O=C1c2cccc3c([N+](=O)[O-])ccc(c23)C(=O)N1O	116	228*	350*	148	274*	20
O=C(C1=C(O)C(=O)N(CCCn2ccnc2)C1c1cccc(Br)c1)c1ccco1 (configuration not stated)	95	95	96	99	95	/
C=CCNC(=S)N/N=C/c1ccc(C(F)(F)F)cc1	92	95	93	94	90	/
CCOc1ccc(N2C(=O)C(Cl)=C(Nc3ccccc3O)C2=O)cc1	93	103	97	93	89	0.2
O=c1c2cc(Br)ccc2nc(-c2ccc([N+](=O)[O-])cc2)n1O	68	121	88	65	69	0.2	LAP4 cherry2=148;MEP2 cherry2=169*;RPL19A-GFP pick2=51*;CIT2-GFP pick2=121;AGP1-GFP pick2=80
SMILES	AGP1 TOR yeast	LAP4-GFP MLPCN	MEP2-GFP yeast	RPL19A TOR yeast	CIT2 TOR yeast	s288c autofluor	others
COc1cc(/C=C/C(=O)N2CCN(C)CC2)cc(S(=O)(=O)N2CCc3ccccc32)c1OC	26	91	125	62	99	/	LAP4 cherry2=103;MEP2 cherry2=100;RPL19A-GFP pick2=100;CIT2-GFP pick2=98;AGP1-GFP pick2=100
CC1CCCC(NC(=O)COC(=O)c2cccs2)C1C (configuration not stated)	96	101	100	103	90	/
CSc1ccc(/C=C/C(=O)c2c(O)cc(C)oc2=O)cc1	97	110	103	103	99	/
Cc1cc(=O)oc2cc(OC(=O)C3CCN(C(=O)c4ccc(F)cc4)CC3)ccc12	100	100	104	97	88	/
O=C(Nc1ccncc1)C1CCN(S(=O)(=O)c2cccc(C(F)(F)F)c2)CC1	109	109	100	100	98	/
COc1ccc(/C=C/C(=O)C2C(=O)C=C(C)OC2=O)cc1O (configuration not stated)	96	185*	92	99	90	-0.2
O=C(OCn1ncc(Br)c(Br)c1=O)c1ccc(F)cc1	81	236*	85	90	/	0.61	Yeast autofl DR=0.36;TORC1 bypass=2
Cc1ccc2nc(/C(C#N)=C/c3ccccc3C(=O)O)[nH]c2c1	104	96	105	103	109	/
Cc1cccc(-n2nc3c(c2NC(=O)c2ccc4c(c2)OCO4)CS(=O)(=O)C3)c1C	95	91	96	97	89	/
